# Counter-ions that a name gives are not always drawn.
# Tested on: RIVA
# Assay: growth inhibition by drug alone (1 - RLU/untreated control) (fraction); higher = stronger inhibition
# Details: 100 nM; time (day): 4; 177Lu-lilotomab satetraxetan 0 ug/ml
# Summary of the method: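 A radiolabelled anti-CD37 antibody conjugate (~600 MBq/mg) was applied for 18 h at 0.5 µg/ml to RIVA and 1 µg/ml to U-2932 cells, with untreated cells run alongside. All cells were washed and seeded at 3,000 cells/well onto library-printed plates at 10/100 nM (RIVA) or 10/1,000 nM (U-2932). Growth inhibition was based on RealTime-Glo luminescence compared with untreated no-drug wells. Daily reads began on day 3 after 1 h at 37°C, with each value being 1 − RLU/mean of the 48 such wells on that plate.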
row,SMILES,growth inhibition by drug alone
1,CC(C)(C)c1[nH]cnc1/C=c1\[nH]c(=O)/c(=C/c2ccccc2)[nH]c1=O [NPI-2358 (Plinabulin)],0.953
2,COc1cc(Nc2ncc3c(n2)-c2ccc(Cl)cc2C(c2c(F)cccc2OC)=NC3)ccc1C(=O)O [MLN8237 (Alisertib)],0.553
3,O=c1[nH]cc(F)c(=O)[nH]1 [Adrucil (Fluorouracil)],-0.481
4,CC(C)c1ccc(Cn2ccc3c4c(N)nc(NC5CC5)nc4ccc32)cc1,0.486
5,CC/C(=C(\c1ccccc1)c1ccc(OCCN(C)C)cc1)c1ccccc1 [Tamoxifen Citrate (Nolvadex)],0.381
6,Cn1cc(C2=C(c3ccc(Cl)cc3Cl)C(=O)NC2=O)c2ccccc21,-0.393
7,c1ccc(-c2nn3c(c2-c2ccnc4cc(OCCN5CCOCC5)ccc24)CCC3)nc1,-0.252
8,O=C(NCCS(=O)(=O)c1ccc(C(F)(F)F)cn1)c1ccc(Cl)cc1,-0.334
9,Cc1ccc(S(=O)(=O)C=CC#N)cc1,0.0423
10,CCC1=C[C@@H]2CN(C1)Cc1c([nH]c3ccccc13)[C@@](C(=O)OC)(c1cc3c(cc1OC)N(C)[C@H]1[C@@](O)(C(=O)OC)[C@H](OC(C)=O)[C@]4(CC)C=CCN5CC[C@]31[C@@H]54)C2 [Vinorelbine (Navelbine)],0.964
11,Cc1cc(Nc2cc(N3CCN(C)CC3)nc(/C=C/c3ccccc3)n2)n[nH]1,-0.347
12,CN(N=O)C(=O)N[C@@H](C=O)[C@@H](O)[C@H](O)[C@H](O)CO [Streptozotocin (Zanosar)],-0.295

# Same assay, conditions: 100 nM; time (day): 5; 177Lu-lilotomab satetraxetan 0 ug/ml
row,SMILES,growth inhibition by drug alone
1,COc1ccc(S(=O)(=O)Nc2cccnc2Nc2ccc(O)cc2)cc1,-0.406
2,C[C@]12CCC(=O)C=C1CC[C@@H]1[C@@H]2[C@@H](O)C[C@@]2(C)[C@H]1CC[C@]2(O)C(=O)CO [Hydrocortisone (Cortisol)],-0.373
3,COc1cc(OC2CCN(C)CC2)ccc1Nc1ncc2c(n1)n(C1CCCC1)c(=O)n2C,-0.545
4,Nc1nc(F)nc2c1ncn2[C@@H]1O[C@H](CO)[C@@H](O)[C@@H]1O [Fludarabine (Fludara)],-0.187
5,Nc1nc(Nc2ccc(S(N)(=O)=O)cc2)nn1C(=O)c1c(F)cccc1F,-0.0832
6,Nc1ncn([C@@H]2O[C@H](CO)[C@@H](O)[C@H]2O)c(=O)n1 [Azacitidine (Vidaza)],-0.3
7,COc1cc2nccc(Oc3ccc(NC(=O)NC4CC4)c(Cl)c3)c2cc1C(N)=O [E7080 (Lenvatinib)],-0.168
8,Nc1ccn([C@@H]2O[C@H](CO)[C@@H](O)[C@@H]2O)c(=O)n1 [Cytarabine],0.0792
9,Nc1cccc2c1C(=O)N(C1CCC(=O)NC1=O)C2=O (stereo not given) [Pomalidomide],-0.132
10,CN(C)c1nc(N(C)C)nc(N(C)C)n1 [Altretamine (Hexalen)],-0.488
11,Cc1[nH]c(/C=C2\C(=O)Nc3ccc(S(=O)(=O)N(C)c4cccc(Cl)c4)cc32)c(C)c1C(=O)N1CCN(C)CC1,-0.286
12,O=C(O[C@@H]1Cc2c(O)cc(O)cc2O[C@@H]1c1cc(O)c(O)c(O)c1)c1cc(O)c(O)c(O)c1 [(-)-Epigallocatechin gallate],-0.44
13,CCc1c2c(nc3ccc(OC(=O)N4CCC(N5CCCCC5)CC4)cc13)-c1cc3c(c(=O)n1C2)COC(=O)[C@]3(O)CC [Irinotecan HCl Trihydrate (Campto)],-0.0382
14,S=C(NCc1ccc2c(c1)OCO2)N1CCN(c2ncnc3c2oc2ccccc23)CC1 [Amuvatinib (MP-470)],0.0713
15,COc1ccc2c3n(c(=NC(=O)c4cccnc4)nc2c1OC)CCN3,0.0156
16,C#Cc1cccc(Nc2ncnc3cc(OCCOC)c(OCCOC)cc23)c1 [Erlotinib HCl],0.6
17,Cc1ccc(-c2cc(C(F)(F)F)nn2-c2ccc(S(N)(=O)=O)cc2)cc1 [Celecoxib],-0.157
18,N#CC[C@H](C1CCCC1)n1cc(-c2ncnc3[nH]ccc23)cn1,-0.128
19,CCc1cncnc1N1CCN(Cc2nc3ccc(C(F)(F)F)cc3[nH]2)CC1,-0.0867

row,SMILES,growth inhibition by drug alone
1,CCN(CC)C(=S)SSC(=S)N(CC)CC [Disulfiram (Antabuse)],-0.203
2,CC(C)[C@H](C(=O)Nc1ccc(C(=O)NO)cc1)c1ccccc1,0.897
3,CC(=O)O[C@]1(C(C)=O)CC[C@H]2[C@@H]3C=C(C)C4=CC(=O)CC[C@]4(C)[C@H]3CC[C@@]21C [Megestrol Acetate],-0.0299
4,COc1cc2ncnc(Nc3cccc(Br)c3)c2cc1OC,-0.0794
5,N#Cc1ccc(C(c2ccc(C#N)cc2)n2cncn2)cc1 [Letrozole],-0.207
6,CC(=O)c1c(C)c2cnc(Nc3ccc(N4CCNCC4)cn3)nc2n(C2CCCC2)c1=O,-0.138
7,COc1cccc2c1C(=O)c1c(O)c3c(c(O)c1C2=O)C[C@@](O)(C(=O)CO)C[C@@H]3O[C@H]1C[C@H](N)[C@H](O)[C@H](C)O1 [Doxorubicin (Adriamycin)],0.872
8,CC(C)(C)c1[nH]cnc1/C=c1\[nH]c(=O)/c(=C/c2ccccc2)[nH]c1=O [NPI-2358 (Plinabulin)],0.959
9,COc1cc(Nc2ncc3c(n2)-c2ccc(Cl)cc2C(c2c(F)cccc2OC)=NC3)ccc1C(=O)O [MLN8237 (Alisertib)],0.569
10,O=c1[nH]cc(F)c(=O)[nH]1 [Adrucil (Fluorouracil)],-0.493
11,CC(C)c1ccc(Cn2ccc3c4c(N)nc(NC5CC5)nc4ccc32)cc1,0.491
12,CC/C(=C(\c1ccccc1)c1ccc(OCCN(C)C)cc1)c1ccccc1 [Tamoxifen Citrate (Nolvadex)],0.352
13,Cn1cc(C2=C(c3ccc(Cl)cc3Cl)C(=O)NC2=O)c2ccccc21,-0.389
14,c1ccc(-c2nn3c(c2-c2ccnc4cc(OCCN5CCOCC5)ccc24)CCC3)nc1,-0.3
15,O=C(NCCS(=O)(=O)c1ccc(C(F)(F)F)cn1)c1ccc(Cl)cc1,-0.354
16,Cc1ccc(S(=O)(=O)C=CC#N)cc1,0.00106
17,CCC1=C[C@@H]2CN(C1)Cc1c([nH]c3ccccc13)[C@@](C(=O)OC)(c1cc3c(cc1OC)N(C)[C@H]1[C@@](O)(C(=O)OC)[C@H](OC(C)=O)[C@]4(CC)C=CCN5CC[C@]31[C@@H]54)C2 [Vinorelbine (Navelbine)],0.968
18,Cc1cc(Nc2cc(N3CCN(C)CC3)nc(/C=C/c3ccccc3)n2)n[nH]1,-0.369
19,CN(N=O)C(=O)N[C@@H](C=O)[C@@H](O)[C@H](O)[C@H](O)CO [Streptozotocin (Zanosar)],-0.308

# — the supplement of paper PMC6897291
